Article PMC4336329 (PLoS ONE, 2015)
The whole screen tested about 310,000 compounds, of which about 14,000 (4.5%) showed an effect of 50% or more. Effects have a minus sign here. What follows is part of a selection rich in strong results, with near analogues and random picks from the rest.

biological target: human ether-à-go-go-related gene (hERG) potassium channel (human, UniProt Q12809); experiment: primary screen, population patch clamp on CHO cells stably expressing hERG; higher = less effect of the substance
Sequence (Q12809 whole entry, looked up): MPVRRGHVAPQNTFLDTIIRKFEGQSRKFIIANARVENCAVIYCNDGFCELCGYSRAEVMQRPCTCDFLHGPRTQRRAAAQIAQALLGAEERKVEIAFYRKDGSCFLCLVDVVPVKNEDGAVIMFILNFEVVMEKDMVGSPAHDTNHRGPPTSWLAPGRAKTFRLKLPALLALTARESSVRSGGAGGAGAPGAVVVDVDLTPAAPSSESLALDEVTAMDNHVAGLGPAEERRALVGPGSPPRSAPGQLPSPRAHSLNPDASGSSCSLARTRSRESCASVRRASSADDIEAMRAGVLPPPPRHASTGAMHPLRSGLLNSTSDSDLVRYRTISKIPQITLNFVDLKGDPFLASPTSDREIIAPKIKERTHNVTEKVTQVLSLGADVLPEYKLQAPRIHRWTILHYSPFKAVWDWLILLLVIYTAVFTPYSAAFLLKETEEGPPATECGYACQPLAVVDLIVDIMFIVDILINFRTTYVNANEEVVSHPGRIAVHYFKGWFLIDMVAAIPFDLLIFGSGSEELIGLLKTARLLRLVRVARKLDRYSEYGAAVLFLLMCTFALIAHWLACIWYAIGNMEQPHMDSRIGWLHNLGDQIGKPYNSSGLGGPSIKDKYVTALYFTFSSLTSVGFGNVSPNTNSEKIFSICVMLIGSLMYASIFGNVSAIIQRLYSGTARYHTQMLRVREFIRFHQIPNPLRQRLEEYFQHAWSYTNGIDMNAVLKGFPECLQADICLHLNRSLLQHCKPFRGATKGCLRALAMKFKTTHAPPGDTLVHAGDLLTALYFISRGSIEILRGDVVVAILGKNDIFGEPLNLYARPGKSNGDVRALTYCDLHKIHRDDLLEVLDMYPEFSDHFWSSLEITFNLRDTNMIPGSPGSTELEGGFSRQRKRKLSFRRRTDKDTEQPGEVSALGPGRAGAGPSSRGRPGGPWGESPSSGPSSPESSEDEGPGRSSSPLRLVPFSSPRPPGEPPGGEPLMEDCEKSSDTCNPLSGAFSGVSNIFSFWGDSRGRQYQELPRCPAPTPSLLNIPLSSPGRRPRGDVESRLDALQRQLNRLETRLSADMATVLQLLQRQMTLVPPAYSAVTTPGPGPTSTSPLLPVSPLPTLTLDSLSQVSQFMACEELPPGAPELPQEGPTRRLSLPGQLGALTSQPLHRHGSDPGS
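Further: peak tail current of the secondary pulse compared with the same well before compound.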

SMILES | hERG current change (%, negative = inhibition) at 10uM [%]
O=C(c1ccccc1)c1cc([N+](=O)[O-])ccc1N1CCCC1 | -12
O=C(Oc1ccccc1)Oc1ccc2c(c1)oc(=O)c1ccccc12 | 16.9
CC1Cc2ccccc2N1C(=O)Cn1cnc2ccccc2c1=O (centres unmarked) | 21.8
CCOc1ccc(C(=O)C[n+]2ccc(C(=O)NCc3ccccc3)cc2)cc1.[Br-] | -36
O=C(CC1SC(=O)N(Cc2ccc(Cl)cc2)C1=O)Nc1nccs1 (centres unmarked) | -4.51
CC(C)c1ccc(N2CC(C(=O)Nc3nccs3)CC2=O)cc1 (centres unmarked) | 1.98
C=CCn1c(SCC(=O)N2CCN(C(=O)c3ccco3)CC2)nc2sc(CC)cc2c1=O | -76.3
Cc1ccc(S(=O)(=O)N(CC(=O)Nc2cccnc2)c2ccc(Br)cc2)cc1 | -50.3
CCCn1cc(C(=O)OCC)c(=O)c2cc(F)c(F)cc21 | 2.11
O=C(COC(=O)CNC(=O)c1ccco1)Nc1ncc(Cl)cc1Cl | 7.02
Cc1cccc(-c2nsc(SCC(=O)NCc3ccco3)n2)c1 | 15
Cc1cc(C)c2nc(N3CCC(C(=O)NCCN4CCOCC4)CC3)sc2c1 | -10.5
COc1ccc(-c2noc(CCC(N)=O)n2)cc1OC | 3.66
Cc1ccc(CSCc2ccc(C(=O)NC3CC3)o2)cc1 | -5.31
COC(=O)CC1=C(C(=O)OC)C2(C(=O)N(C)c3ccccc32)C(C#N)=C(N)O1 (centres unmarked) | 14.7
O=C(NCC(=O)N1CCN(c2ccccc2F)CC1)c1ccc(Br)o1 | -39.1
Cn1cc(-c2nnnn2-c2ccc(Cl)cc2)c(=O)c2ccccc21 | -69.3
COc1cccc(C(=O)NC2CCN(CC(=O)Nc3ccccc3Cl)CC2)c1 | -55.4
O=C(O)c1c2c(nc3ccc(S(=O)(=O)N4CCC(C(=O)NC5CCCC5)CC4)cc13)CCCCC2 | 9.65
Cc1nc2ccc([N+](=O)[O-])cc2[nH]1 | 7.21

SMILES | hERG current change (%, negative = inhibition) at 10uM [%]
Cc1ccc2nc(N(CCN(C)C)C(=O)c3ccc4c(c3)OCCO4)sc2c1.Cl | -44.6
COc1ccc(/C=C/C(=O)c2ccc(O)cc2)cc1CN1CCOCC1 | -11.3
Cc1ccc(-c2cccc(CN3CCN(C4CCN(C(C)C)CC4)C(CCO)C3)c2)o1 (centres unmarked) | -59.4
COc1ccc(-c2cc(C(F)F)nc(-n3nc(C)cc3C)n2)cc1 | 11.7
CSc1ccccc1C(=O)C1CCCN(Cc2ccncc2)C1 (centres unmarked) | -41.7
COc1ccc(OC)c(NC(=O)CSc2nnc(CNC(=O)COc3ccc(Cl)cc3)o2)c1 | -60.1
CCCCNC(=O)N1CCN(c2ccnc3cc(Cl)ccc23)CC1 | -78.2
O=C(O)c1ccccc1OC(=O)C12CC3CC(CC(C3)C1)C2 | 18.1
O=C(NCCN1CCN(C(=O)c2cccc([N+](=O)[O-])c2)CC1)C(=O)NCc1ccc(Cl)cc1 | -50.1
COc1cc(C(C)=O)ccc1OCC(O)CN1CCN(c2ccc(C)c(C)c2)CC1 (centres unmarked) | -39.6
I.c1ccc2c(c1)nc(N1CCCCCC1)c1ccccc12 | 0.834
Cc1ccccc1CN1C2=NCCCN2c2ccccc21.Cl | -68
COCCn1c(C)cc(C2=NNC(=Nc3ccc(Cl)cc3Cl)SC2)c1C | 7.57
COc1nnc(-c2ccc(C)c(S(=O)(=O)NCC3CCCO3)c2)c2ccccc12 (centres unmarked) | -69.5
O=C(CSc1nc2ccccc2c(=O)n1CC1CCCO1)NCCc1ccccc1 (centres unmarked) | 7.48
CC1CCCC(C)N1CC(O)COc1ccc(Cl)cc1 (centres unmarked) | -65
Cc1sc2ncnc(SCC(=O)NC(=O)c3cccn3C)c2c1C | 10.8
N#Cc1ccsc1NC(=O)C1CCN(S(=O)(=O)c2cccs2)CC1 | -20.2
Cc1cccc(NC(=O)c2ccc(S(=O)(=O)N3CCCCCC3)cc2)n1 | -4.07
COc1ccc(S(=O)(=O)N(Cc2cccnc2)Cc2cc3ccccc3[nH]c2=O)cc1 | -18.6

SMILES | hERG current change (%, negative = inhibition) at 10uM [%]
COc1ccc(N2CCN(C(=O)C3CCCN3S(=O)(=O)c3cccc4nsnc34)CC2)cc1 (centres unmarked) | -30.6
C=CCC(=O)NC1CCCc2c1cnn2-c1cc(F)cc(F)c1 (centres unmarked) | -75.7
Cc1ccc(-c2nc3ccc([N+](=O)[O-])cc3[nH]2)cc1 | -3.49
CCOc1cc(N2CCOCC2)c(OCC)cc1NC(=O)CN1CCc2ccccc2C1 | 2.76
O=Cc1cn(CCOc2ccccc2)c2ccccc12 | 4.98
Cc1cc(C)c2nc(N(CCN(C)C)C(=O)/C=C/c3cccs3)sc2c1.Cl | 17.9
CCOc1ccc(C2c3[nH]c4ccccc4c3CCN2C(=O)Cn2cncn2)cc1 (centres unmarked) | -15
CC(C)CCN1CCN(Cc2ccc(N3CCNC3=O)cc2)CC1CCO (centres unmarked) | -20.1
COC(=O)C1=C(C)N(Cc2ccc(OC)c(OC)c2)C(=O)C1 | 10.7
Cc1cc(/N=C/C=C2\N(C)c3ccccc3C2(C)C)n(CCC#N)n1 | -29.8
COc1c(C)cccc1C(=O)Nc1ccc(N2CCN(S(C)(=O)=O)CC2)cc1 | 5.12
COc1ccc(NC(=O)CN(C)S(=O)(=O)c2ccc3c(c2)n(C)c(=O)c(=O)n3C)cc1 | 14
CCC1CCCCN1C(=O)Cn1c(=O)n(CCC(=O)NCc2ccco2)c(=O)c2sccc21 (centres unmarked) | -6.12
COc1ccccc1-c1nnc2sc(-c3ccc(N(C)C)cc3)nn12 | -11
Cc1n[nH]c(C)c1N1C(=O)c2cccc3c(N4CCCCCC4)ccc(c23)C1=O | -21.5
OCCC#Cc1ccc(CN2CCN(C3CCCCC3)C(CCO)C2)cc1 (centres unmarked) | -0.113
N#Cc1c(N)sc(=S)c2c1CCN(Cc1ccccc1)C2 | -5.46
Cc1nc2sc3c(c2c2nnc(SCC(=O)NCc4ccco4)n12)CCCC3 | -28.2
Cc1ccc(N2CC(C(=O)Nc3ccc4c(c3)OCO4)CC2=O)cc1 (centres unmarked) | 9.48
